In the library only some 6.1% were active in any assay of this set; here they are far more common.
HepG2 viability: HepG2 cytotoxicity, counter-screen for TGF-b inhibitors. HepG2 CAGA-GFP viability, ATP luminescence, 18 h. Potency, µM (doses to about 46.1 µM), most hits filed as cytotoxic. 410,000 tested, 0.76% active. AID 588856
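CellTiter-Glo luminescence gave cytotoxicity after 18 hours at 37 degrees C. The cells were HepG2 CAGA-GFP in 1% FBS DMEM, stimulated with 500 pg/mL TGF-beta after compound addition. %Activity was normalised to no-cell wells (complete cell-killing) and DMSO (no toxicity), and curves were fitted and classified.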
ATXN viability: reduces viability in counter-screen for ATXN expression inhibitors | S2 cells (HEK-293 line with an ATXN2-luciferase reporter) viability, CellTiter-Fluor protease fluorescence, 24 h | Potency, µM (titrated, usually from 56.7 µM), hits mostly cytotoxic | 400,000 tested, 0.49% active | AID 651635; also: nearly all actives have a fitted effect of over 40% in size
ATXN2 expr inh: reduces ATXN2 reporter expression in HEK-293 cells; 360,000 tested, 0.72% active; HEK-293 ATXN2-luciferase reporter, luminescence, 24 h; AID 1745845; Potency, µM (highest dose often 57 µM), most hits filed as inhibitors; also: nearly all actives have a fitted effect of over 55% in size
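qHTS (up to 57 uM final) was run with 24 h compound exposure of reporter cells at 37 °C. Each well was multiplexed: SteadyGlo luminescence measured ATXN2-luciferase expression after a fluorogenic Gly-Phe-AFC viability readout (25 uM final).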
TGFb SMAD3 inh: TGF-b pathway inhibition; 410,000 tested, 1.2% active; Potency, µM (highest dose often 46.1 µM), most hits filed as inhibitors; HepG2 CAGA-GFP TGF-b/SMAD3 reporter, GFP fluorescence, 18 h; TGF-beta stimulated, 500 pg/mL final; also: nearly all actives have a fitted effect of over 65% in size
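Per well, imaged GFP fluorescence of HEPG2 CAGA-GFP cells gives the signal; cells get compound, then TGF-beta (500 pg/mL final), 18 h at 37 degrees C; %Activity versus -TGF-beta and +DMSO controls.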
VP16 counter: inhibits Gal4-VP16 luciferase reporter, ROR gamma counter-screen | Drosophila S2 Gal4-VP16 UAS-luciferase, luminescence, 20 h | Potency, µM (highest dose often 53.6 µM), usual class: inhibitors | 310,000 tested, 3.5% active;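 also: Gal4-VP16 expression switched on by copper sulfate through the metallothionein promoter; nearly all actives have a fitted effect of over 50% in size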
RORg inh: blocks mouse ROR gamma transcriptional activity; Drosophila S2 Gal4-RORgamma UAS-luciferase reporter, 20 h; Potency, µM (doses to about 53.6 µM), usual class: inhibitors; 310,000 tested, 5.4% active; P51450; AID 2551; also: nearly all actives have a fitted effect of over 60% in size
Target sequence (P51450 whole entry, looked up, the tested form may be a part): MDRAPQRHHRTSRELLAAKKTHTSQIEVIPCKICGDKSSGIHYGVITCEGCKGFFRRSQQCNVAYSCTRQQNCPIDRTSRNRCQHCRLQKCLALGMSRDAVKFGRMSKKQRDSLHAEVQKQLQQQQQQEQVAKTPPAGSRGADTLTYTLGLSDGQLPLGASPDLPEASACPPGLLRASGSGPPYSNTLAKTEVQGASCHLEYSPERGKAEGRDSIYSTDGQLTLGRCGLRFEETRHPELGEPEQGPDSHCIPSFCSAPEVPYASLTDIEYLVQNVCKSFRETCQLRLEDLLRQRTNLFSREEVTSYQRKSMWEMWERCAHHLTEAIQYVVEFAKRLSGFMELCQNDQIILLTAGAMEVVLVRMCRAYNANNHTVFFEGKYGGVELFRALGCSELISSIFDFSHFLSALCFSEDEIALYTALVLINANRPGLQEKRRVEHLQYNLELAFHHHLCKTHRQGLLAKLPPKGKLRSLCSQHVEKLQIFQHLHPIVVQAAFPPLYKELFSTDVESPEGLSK
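In this cell-based reporter format, copper sulfate (700 uM final) drives Gal4–ROR gamma fusion expression from a metallothionein promoter in Drosophila Schneider cells; compounds preincubated 1 hr, reporter read after 20 hr at ambient temperature.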
Hits are given with their value; – = inactive; ? = inconclusive; · = no result given; ! = repeats disagree; [ ] = remark or other dose. Calls follow the shape of the dose curve; as a rule, active = well fitted curve in the direction sought with a large enough effect; inconclusive = small, poorly fitted or top-dose-only effect, or another doubt; inactive = no such curve, though single readings can be large; an effect the other way counts as inactive or inconclusive.

SMILES	HepG2 viability	ATXN viability	ATXN2 expr inh	TGFb SMAD3 inh	VP16 counter	RORg inh
N#CC(C#N)=Cc1ccc(C=C(C#N)C#N)cc1	25µM	?	?	?	?	?
COc1ccc(CCNc2nc3c(c(=O)n(C)c(=O)n3C)n2Cc2ccc(F)cc2)cc1OC	–	?	–	–	·	·
COc1ccc(OC(=O)N2C/C(=C/c3ccccc3)C(=O)/C(=C\c3ccccc3)C2)cc1	–	32µM	?	?	·	·
COC(=O)C(O)(c1ccc(NC(=O)Oc2ccccc2)cc1)C(F)(F)F (centres undefined)	–	–	–	–	–	?
CN1C(=O)NC(=O)/C(=C\C=C\c2ccccc2[N+](=O)[O-])C1=O	–	28µM	32µM	11µM	?	10µM
COC(=O)C(O)(c1ccc(NC(=S)NC(=O)c2ccccc2)cc1)C(F)(F)F (centres undefined)	–	–	–	–	?	10µM
COc1cc(CC#N)cc(OC)c1OC	·	–	–	·	·	·
CC(C)OCCCNC(=O)c1c(N)n(Cc2cccs2)c2nc3ccccc3nc12	22µM	–	?	18µM	16µM	?
C=C1C(=O)[C@@]23C[C@H]4[C@@H]5[C@@]6(C)CCC[C@@]57[C@@H]2[C@@H](O)[C@@H]1C[C@H]3[C@H]7N4C6	–	7.9µM	?	13µM	·	·
COc1ccc(-n2nnnc2C(c2cc3ccccc3o2)N2CCC(n3c(=O)[nH]c4ccccc43)CC2)cc1 (centres undefined)	–	7.9µM	7.9µM	?	·	·
CCC(COC(=O)NC)NC(=O)Oc1cccc(C)c1 (centres undefined)	–	–	–	–	–	–
CC/C(=N\NC(=S)Nc1ccccc1)c1c(O)[nH]c(=O)[nH]c1=O	–	–	–	–	?	5.6µM
C[C@@H]1CNC(=O)c2c(C(=O)Nc3cccc(Cl)c3)ncn21	–	?	–	?	·	·
CCOC(=O)Nc1ccc(NCc2ccc(F)cc2)cc1N	·	·	–	·	·	·
BrCCBr	·	·	·	·	–	–
Cc1ccc(CNCCc2ccccc2F)cc1	–	–	–	–	–	–
C=C1C(=O)O[C@H]2C[C@@H](C)[C@@H]3C=CC(=O)[C@@]3(C)C[C@H]12	7.9µM	?	6.3µM	4.5µM	10µM	6.3µM
O=C1C=CC(=O)C=C1	–	–	–	–	–	11µM
CN1CC[C@@]2(C)c3cc(O)ccc3N(C)C2O1 (some centres undefined)	–	–	–	–	?	?
COc1ccc(NC(=O)N2CC[C@@]3(CCCN(C(=O)Oc4ccccc4)C3)C2)cc1	·	·	·	·	–	–
CC(=O)N1CCCc2cc(S(=O)(=O)N3CCCC(C(=O)N4CCN(c5ccccc5F)CC4)C3)ccc21 (centres undefined)	–	?	?	–	·	·
CC1(C)C[C@H]2C=C(C=O)[C@]3(C=O)C[C@]3(C)[C@H]2C1	10µM	7.1µM	3.5µM	?	1.1µM	1.4µM
C[C@H]([C@H](O)CCC(C)(C)O)[C@H]1CC[C@@]2(O)C3=CC(=O)[C@@H]4C[C@@H](O)[C@@H](O)C[C@]4(C)[C@@H]3CC[C@]12C	·	·	–	·	·	·
COc1cccc2c1[C@]13CCN(CC4CC4)[C@H](C2)[C@]1(OC)CCC(=O)C3	·	·	–	·	·	·
O=C1NCN(c2ccccc2)C12CCN(C(c1cccc3ccccc13)c1nnnn1C1CCCCC1)CC2 (centres undefined)	–	?	–	?	·	·
SMILES	HepG2 viability	ATXN viability	ATXN2 expr inh	TGFb SMAD3 inh	VP16 counter	RORg inh
CC(=O)Oc1c2c(c(CC=C(C)C)c3c1C(=O)C1=CC4CC5C(C)(C)OC(C/C=C(\C)C(=O)O)(C4=O)[C@]15O3)OC(C)(CCC=C(C)C)C=C2 (some centres undefined)	·	·	·	·	?	3.5µM
CCCCCN=C(N)N/N=C/c1c[nH]c2ccc(OC)cc12	16µM	18µM	5.6µM!	?	–	–
COc1cc2nc(N(C)C)c(CNCCc3c[nH]c4ccccc34)cc2c(OC)c1OC	·	–	·	·	·	·
O=c1[nH]c2ccccc2n1C1CCN(C(c2cccc3ccccc23)c2nnnn2-c2ccc3c(c2)OCCO3)CC1 (centres undefined)	–	?	–	?	·	·
COc1ccc(-c2c3c(=O)n(C)c(=O)n(C)c3c3n2-c2ccccc2NC3c2ccccc2OC)cc1 (centres undefined)	–	–	–	?	·	·
COc1ccc(C(=O)C2CCCN(Cc3cccc(C)n3)C2)c(OC)c1 (centres undefined)	–	–	–	–	–	?
CC1CCN(C(CC(=O)c2ccccc2)C(=O)c2ccccc2)CC1 (centres undefined)	22µM	–	?	?	·	·
O=C(Nc1ccc(Cl)c(C(F)(F)F)c1)NC1CC2CCCC(C1)N2Cc1ccccc1 (centres undefined)	–	?	?	20µM	?	?
C[C@@H]1C[C@H](C)C[C@H](C)[C@@H](O)CC(=O)O[C@H]([C@H]2CCC[C@H]2C(=O)O)C/C=C/C=C(/C#N)[C@H](O)[C@@H](C)C1	·	·	·	·	?	0.028µM
CCN1CCN(CC(c2ccccc2)c2ccccc2)CC1	–	–	–	–	–	20µM
COc1cc2c(cc1/C=C/[N+](=O)[O-])OCO2	–	28µM	–[11.3 µM]	?	?	7.9µM
C[C@H]1CCCC=CC2C[C@H](O)C[C@@H]2[C@H](O)/C=C\C(=O)O1 (some centres undefined)	·	·	·	·	–	–
Fc1ccccc1CCNCc1cccc2ccccc12	–	–	–	?	20µM	?
C[C@]12CC[C@H]3[C@@H](CC[C@@]45O[C@@H]4C(=O)C(C#N)C[C@]35C)[C@@H]1CC[C@@H]2O (some centres undefined)	·	·	·	·	–	?
CCCCC/C=C\C/C=C\C/C=C\C/C=C\CCCC(=O)NCCc1ccc(O)c(O)c1	·	·	·	·	–	11µM!
Cc1ccsc1/C=C1\C(=O)NC(=S)N(C)C1=O	–	?	·	?	22µM	?
COc1cc2[nH]c(=S)n(-c3ccccc3)c(=O)c2cc1OC	–	–	–	–	–	4µM
Cc1c(P(=S)(c2ccccc2)c2ccccc2)[n+]2ccccc2n1C/C=C/c1ccccc1	20µM	14µM	?	?	·	·
Cc1cc(N2CCCCC2)nc2ccc(NC(=O)/C=C/c3ccc(OC(C)C)cc3)cc12	–	–	–	?	·	·
CCOC(=O)c1cccc(NC(=O)NCc2ccc3c(c2)CCN3C(=O)c2ccccc2)c1	–	–	–	?	·	·
CC(C)N[C@@H]1CCn2c(=O)[nH]c3cccc(c32)[C@@H]1O	·	·	–	·	·	·
C[C@@H]1O[C@@H](O[C@@H]2C=C3CC[C@@H]4[C@@H](CC[C@]5(C)[C@H](c6ccc(=O)oc6)CC[C@@]45O)[C@@]3(C)CC2)[C@H](O)[C@H](O)[C@H]1O	–	·	0.019µM	0.32µM	·	·

Source: PubChem
